Laboratory results as given in PubChem BioAssay.
Activity calls are given as the source filed them.

Experiments:
[1] = test system: Plasmodium falciparum Sir2 (PF13_0152, Sir2A); assay: Plasmodium falciparum Sir2A binding compounds – biochemical, small-molecule microarray, 635 nm fluorescence, primary screen (AID 1098); settings: fluorescence 635 nm, higher = more signal;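 further: score merges spot fluorescence intensity with its signal-to-noise ratio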
[2] = probe aDKK1 binding to arrayed compounds – biochemical, biotinylated probe, 635/667 nm fluorescence, primary screen (AID 1099); settings: small-molecule microarray, higher = more signal;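 further: score merges 667nm spot fluorescence with signal to noise across triplicate slides; reference of the scale not given here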
[3] = probe aCHRDL2 binding to arrayed compounds – biochemical, biotinylated probe, 635/667 nm fluorescence, primary screen (AID 1100); settings: small-molecule microarray, higher = more signal
[4] = change in splice reporter luminescence, either direction, cell-based, HEK293, spliceosome inhibition project, primary screen (AID 1101); settings: HEK293 splicing luciferase reporter, 24 h, higher = more signal, called active from +8 up or from −8 down;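 further: HEK293 cells carrying a splicing-competent luciferase reporter gene; test concentration not given here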
[5] = target: Fibroblast growth factor 10 (Homo sapiens) (UniProt O15520); assay: compounds binding fibroblast growth factor 10 – biochemical, small-molecule microarray, 635 nm fluorescence, primary screen (AID 1102); settings: FGF10 binding, fluorescence 635 nm, higher = more signal
Fibroblast growth factor 10 (Homo sapiens), sequence (O15520 whole entry, looked up): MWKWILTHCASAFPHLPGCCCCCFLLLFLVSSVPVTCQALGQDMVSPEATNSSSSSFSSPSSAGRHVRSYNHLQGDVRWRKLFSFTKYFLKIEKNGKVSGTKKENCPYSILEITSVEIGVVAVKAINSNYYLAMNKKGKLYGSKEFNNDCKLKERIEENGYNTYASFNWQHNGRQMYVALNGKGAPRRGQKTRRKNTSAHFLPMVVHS

[6] = test system: glycogen synthase kinase-3 (GSK3A per assay name; protocol says GSK3B); assay: compounds binding glycogen synthase kinase-3 – biochemical, small-molecule microarray, 635 nm fluorescence, GSK3A, primary screen (AID 1103); settings: fluorescence 635 nm, higher = more signal; further: the record names both GSK3A and GSK3B
[7] = target: Epidermal growth factor receptor (Homo sapiens) (UniProt P00533); assay: compounds binding epidermal growth factor receptor – biochemical, small-molecule microarray, 635 nm fluorescence, primary screen (AID 1104); settings: EGFR binding, higher = more signal;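 further: score merges 667 nm emission intensity with spot signal to noise over triplicate slides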
Epidermal growth factor receptor (Homo sapiens), sequence (P00533 whole entry, looked up): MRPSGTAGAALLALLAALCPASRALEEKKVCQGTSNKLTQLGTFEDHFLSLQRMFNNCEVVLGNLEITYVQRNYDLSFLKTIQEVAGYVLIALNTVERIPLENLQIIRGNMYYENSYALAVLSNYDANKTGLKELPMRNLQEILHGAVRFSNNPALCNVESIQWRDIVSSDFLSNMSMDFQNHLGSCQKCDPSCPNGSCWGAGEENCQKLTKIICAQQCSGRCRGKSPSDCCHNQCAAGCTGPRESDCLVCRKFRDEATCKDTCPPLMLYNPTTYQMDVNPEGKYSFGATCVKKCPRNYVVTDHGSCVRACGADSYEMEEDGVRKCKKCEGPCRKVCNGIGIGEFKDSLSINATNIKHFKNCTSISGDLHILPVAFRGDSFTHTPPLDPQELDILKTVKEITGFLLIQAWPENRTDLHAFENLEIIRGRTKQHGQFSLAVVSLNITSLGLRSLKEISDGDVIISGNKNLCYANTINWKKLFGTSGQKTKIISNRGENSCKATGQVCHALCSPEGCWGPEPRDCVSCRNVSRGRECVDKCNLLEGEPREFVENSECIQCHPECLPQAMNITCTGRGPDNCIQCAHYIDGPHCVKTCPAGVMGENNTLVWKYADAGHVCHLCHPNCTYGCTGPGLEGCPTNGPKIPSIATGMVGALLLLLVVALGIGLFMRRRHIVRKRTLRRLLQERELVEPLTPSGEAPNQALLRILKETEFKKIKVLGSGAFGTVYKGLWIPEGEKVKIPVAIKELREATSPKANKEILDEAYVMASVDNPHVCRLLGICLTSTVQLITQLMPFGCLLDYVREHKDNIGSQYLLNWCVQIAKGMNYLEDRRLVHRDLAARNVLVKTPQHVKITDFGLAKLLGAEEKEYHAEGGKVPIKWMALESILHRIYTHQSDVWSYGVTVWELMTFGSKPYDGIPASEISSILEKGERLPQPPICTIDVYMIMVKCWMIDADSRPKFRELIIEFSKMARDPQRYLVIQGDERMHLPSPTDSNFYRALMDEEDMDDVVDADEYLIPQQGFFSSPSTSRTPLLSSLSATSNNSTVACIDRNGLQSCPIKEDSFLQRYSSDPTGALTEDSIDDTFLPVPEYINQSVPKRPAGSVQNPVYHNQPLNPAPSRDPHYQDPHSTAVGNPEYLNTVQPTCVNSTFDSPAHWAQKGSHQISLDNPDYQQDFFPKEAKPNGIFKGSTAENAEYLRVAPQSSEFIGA

[8] = target: Follistatin-related protein 3 (Homo sapiens) (UniProt O95633); assay: compounds binding follistatin-related protein 3 – biochemical, small-molecule microarray, 635 nm fluorescence, primary screen (AID 1105); settings: FSTL3 binding, higher = more signal;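 further: score merges emission near 667 nm and signal to noise per printed spot across three slides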
Follistatin-related protein 3 (Homo sapiens), sequence (O95633 whole entry, looked up): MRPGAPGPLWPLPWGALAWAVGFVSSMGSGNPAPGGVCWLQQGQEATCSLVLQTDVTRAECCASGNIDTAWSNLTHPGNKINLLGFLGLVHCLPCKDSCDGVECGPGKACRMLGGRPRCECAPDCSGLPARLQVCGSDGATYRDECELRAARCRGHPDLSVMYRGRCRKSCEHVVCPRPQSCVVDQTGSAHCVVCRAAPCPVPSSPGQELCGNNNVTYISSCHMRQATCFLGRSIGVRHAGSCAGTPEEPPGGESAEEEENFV

[9] = target: Dickkopf-related protein 1 (Homo sapiens) (UniProt O94907); assay: small molecules binding DKK1 protein – biochemical, small-molecule microarray, 635 nm fluorescence scan, primary screen (AID 1106); settings: higher = more signal;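 further: score merges emission near 667 nm with signal to noise over three replicate slides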
Dickkopf-related protein 1 (Homo sapiens), sequence (O94907 whole entry, looked up): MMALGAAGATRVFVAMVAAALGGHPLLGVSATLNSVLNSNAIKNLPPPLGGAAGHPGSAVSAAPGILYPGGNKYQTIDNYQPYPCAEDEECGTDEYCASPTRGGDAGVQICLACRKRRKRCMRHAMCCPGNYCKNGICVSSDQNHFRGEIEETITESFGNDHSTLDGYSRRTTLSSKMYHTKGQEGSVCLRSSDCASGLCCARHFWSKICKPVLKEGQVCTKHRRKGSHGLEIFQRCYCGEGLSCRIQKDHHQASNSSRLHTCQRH

[10] = test system: Inhibin beta A chain (activin A); assay: small molecules binding activin A – biochemical, small-molecule microarray, 635 nm fluorescence scan, primary screen (AID 1107); settings: INHBA, higher = more signal;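 further: mouse activin A protein probed at 4.33 µg/mL on printed slides; score merges bound-protein fluorescence near 667 nm with spot signal-to-noise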

SMILES | composite z-score [1] | composite z-score [2] | composite z-score [3] | z-score [4] | composite z-score [5] | composite z-score [6] | composite z-score [7] | composite z-score [8] | composite z-score [9] | composite z-score [10]
COCCCNC(=O)[C@@H]1c2ccccc2C(=O)N(Cc2ccc(OC(F)(F)F)cc2)[C@H]1c1ccc(CO)cc1 | 0.499 | 0.21 | 0.215 | 0.0366 (inactive) | 0.393 | 0.723 | 0.0725 | 0.481 | 0.743 | 0.639
O=C(NCCN1CCOCC1)[C@@H]1c2ccccc2C(=O)N(Cc2ccc(OC(F)(F)F)cc2)[C@H]1c1ccc(CO)cc1 | -0.0284 | 0.0779 | 1.18 | 0.709 (inactive) | -0.738 | 0.0049 | -0.611 | 0.417 | -1.14 | -0.252
CN(C)CCCNC(=O)[C@@H]1c2ccccc2C(=O)N(Cc2ccccc2C(F)(F)F)[C@H]1c1ccc(CO)cc1 | -0.722 | 0.908 | 0.706 | 0.0896 (inactive) | -0.728 | 0.355 | -0.899 | -0.58 | -0.759 | 0.764
CC(C)NC(=O)[C@@]1(C)c2ccccc2C(=O)N(Cc2ccccc2)[C@H]1c1ccc(CO)cc1 | 1.7 | -0.152 | 0.424 | -0.44 (inactive) | -1.2 | -0.0543 | -0.921 | -0.394 | -0.0744 | -1.14
O=C(NCc1ccc(F)cc1)[C@H]1C[C@H]2C(=O)N3CCC[C@H]3C(=O)N2[C@H]1c1ccc(O)cc1 | 0.605 | -0.294 | -0.292 | -1.62 (inactive) | -0.0335 | -0.73 | 0.192 | -0.423 | 0.889 | -0.964
C=CCOC(=O)[C@H]1[C@@H]2C(=O)O[C@@H](c3ccccc3)[C@@H](c3ccccc3)N2[C@@H](c2ccc(OCCOC(=O)[C@@H]3C[C@@H]4C(=O)N[C@@H](CCCC[N+](C)(C)C)C(=O)N4[C@@H]3c3ccc(O)cc3)cc2)[C@]12C(=O)Nc1ccc(I)cc12 | 1.1 | 0.031 | -0.211 | -0.21 (inactive) | 1.2 | 1.24 | 0.934 | 1.21 | 1.07 | 0.723
CC(C)(C)OC(=O)CC[C@]1(C(=O)NCC(O)CO)N=C(c2ccc(OCCCO)cc2)O[C@H]1c1ccccc1N=[N+]=[N-] (stereo not given in full) | 1.18 | 1.24 | 1.31 | -0.254 (inactive) | 1.4 | -0.0629 | -0.0913 | 0.352 | 0.175 | -0.0171
CCCCN1CC=CC23O[C@@H]4/C=C\CCCOC(=O)C4[C@H]2C(=O)N(C(CO)C(C)C)[C@@H]3C1=O (stereo not given in full) | -0.459 | -0.277 | -0.179 | 0.558 (inactive) | -0.138 | -0.115 | 0.183 | -0.436 | 0.323 | 1.21
CC(C)NC(=O)[C@@H]1c2ccccc2C(=O)N(Cc2ccc(OC(F)(F)F)cc2)[C@H]1c1ccc(CO)cc1 | 0.471 | 1.21 | 0.696 | -0.211 (inactive) | 1.25 | 1.3 | 0.272 | 1.37 | 0.657 | 0.237
COCCOC(=O)N1C(=O)[C@@]2(c3cc(C#CCC(C(=O)OC)C(=O)OC)ccc31)[C@H](c1ccc(O)cc1)N1[C@H](c3ccccc3)[C@H](c3ccccc3)OC(=O)[C@H]1[C@@H]2C(=O)Nc1nc2ccccc2s1 | 1.54 | 0.595 | 0.481 | -1.12 (inactive) | 0.972 | 1.27 | 0.594 | 1.38 | 0.91 | 1.11
CC(C)(C)N1CC=CC23O[C@@H]4/C=C\CCCOC(=O)C4[C@H]2C(=O)N(CCCO)[C@@H]3C1=O (stereo not given in full) | 1.18 | -0.396 | -0.006 | 0.539 (inactive) | -0.795 | -0.416 | -1.33 | -0.996 | -1.07 | 0.076
CC(C)(C)OC(=O)CC[C@@]1(C(=O)NCCN2CCOCC2)N=C(c2ccc(OCCCO)cc2)O[C@@H]1c1ccccc1CN=[N+]=[N-] | 1.49 | 0.455 | 0.454 | -0.268 (inactive) | 0.08 | 0.139 | -0.088 | -0.205 | -0.45 | 0.67
O=C(NCC(O)CO)C1N=C(c2ccc(OCCCO)cc2)N(c2ccccc2)O1 (stereo not given) | -0.144 | -0.12 | -0.104 | -1.13 (inactive) | 0.897 | 0.65 | 0.195 | 0.799 | 0.433 | -0.899
COC(=O)c1cccc([C@H]2OC(=CC(=O)OC(C)C)C[C@@H](c3cccc(C(=O)OC)c3)O2)c1 | 1.26 | 0.515 | 0.284 | 0.599 (inactive) | 1.18 | 1.33 | 0.693 | 1.09 | 0.34 | 0.463
CN1C(=O)C2C(C1=O)C1C=C(c3ccc(CO)cc3)C2C(C2CC2)N1C (stereo not given) | 0.028 | -0.152 | 0.0977 | -0.0431 (inactive) | 0.192 | 0.249 | 0.35 | -0.463 | -0.143 | 0.304
COC(=O)C(CC#Cc1ccc2c(c1)[C@]1(C(=O)N2)[C@H](c2ccccc2OCCO)N2[C@H](c3ccccc3)[C@H](c3ccccc3)OC(=O)[C@H]2[C@@H]1C(=O)N1CCc2cc(OC)c(OC)cc2C1)C(=O)OC | 1.56 | 0.0978 | 0.048 | -0.795 (inactive) | 0.71 | 1.3 | 1.02 | 1.26 | 0.882 | 0.279
